# High-throughput results (PubChem)
# In the library only some 4% were active in any assay of this set; here they are far more common.
# Shn3 3UTR inh: inhibitors of Schnurri-3 3'UTR reporter in osteoblasts. Clone20 osteoblast Shn3 3'UTR firefly luciferase, 24 h. inhibition, % at 12.5 µM. 360,000 tested, 0.52% active. AID 588674;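 active means mean inhibition of at least 75% with every replicate also reaching 75%; inconclusive means mean inhibition at least 75% but some replicate below; inactive means mean inhibition below 75%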
# PAX8 reporter: lowers PAX8-driven luciferase in RMG-I cells. AID 652154. RMG-I TPO-luciferase reporter, SteadyGlo, 24 h. inhibition, % at 12.6 µM. 360,000 tested, 1.2% active;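 active means mean replicate inhibition at least 60% with every replicate also reaching 60%; inconclusive means only one of the two criteria is met; inactive means mean below 60% and not all replicates reaching 60%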;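 further: luciferase light reporting Pax8 driven TPO promoter activity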
# Beta cell apopt: blocks beta cell apoptosis; 300,000 tested, 0.8% active; protection from apoptosis, % (test concentration not listed); INS-1E cytokine-induced death, ATP luminescence, 48 h; percent of positive-control rescue, neutral wells zero;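 active means Every replicate reaches about 75%, or at least half do and their mean reaches it too, limit read from the data; inconclusive means At least half of replicates reach the limit but their mean does not; inactive means Under half of replicates reach the limit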;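 further: higher means more ATP so stronger rescue from cytokine killing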
# Mdm2 MdmX PPI: disrupts the human Mdm2-MdmX interaction | O15151+Q00987 | SaOS-2 split-luciferase Mdm2/MdmX complementation, luminescence | inhibition, % at 8 µM | 330,000 tested, 3% active | AID 485346;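 active means inhibition of at least 50% at 8 µM in the primary screen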
# Target sequence (O15151 whole entry, looked up): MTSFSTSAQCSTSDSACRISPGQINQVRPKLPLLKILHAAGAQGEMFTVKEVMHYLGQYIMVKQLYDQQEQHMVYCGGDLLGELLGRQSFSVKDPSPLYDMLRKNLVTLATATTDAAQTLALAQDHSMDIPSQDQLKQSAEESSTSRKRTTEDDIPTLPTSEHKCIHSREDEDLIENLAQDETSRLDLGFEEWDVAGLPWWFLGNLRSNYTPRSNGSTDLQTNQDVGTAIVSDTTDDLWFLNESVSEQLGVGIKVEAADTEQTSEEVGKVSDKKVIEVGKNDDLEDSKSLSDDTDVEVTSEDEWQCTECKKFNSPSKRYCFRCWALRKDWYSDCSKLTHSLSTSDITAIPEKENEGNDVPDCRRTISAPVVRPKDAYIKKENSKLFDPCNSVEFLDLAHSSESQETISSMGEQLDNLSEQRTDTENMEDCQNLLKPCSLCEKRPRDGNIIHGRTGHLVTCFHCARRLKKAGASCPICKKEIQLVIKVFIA
# Target sequence (Q00987 whole entry, looked up): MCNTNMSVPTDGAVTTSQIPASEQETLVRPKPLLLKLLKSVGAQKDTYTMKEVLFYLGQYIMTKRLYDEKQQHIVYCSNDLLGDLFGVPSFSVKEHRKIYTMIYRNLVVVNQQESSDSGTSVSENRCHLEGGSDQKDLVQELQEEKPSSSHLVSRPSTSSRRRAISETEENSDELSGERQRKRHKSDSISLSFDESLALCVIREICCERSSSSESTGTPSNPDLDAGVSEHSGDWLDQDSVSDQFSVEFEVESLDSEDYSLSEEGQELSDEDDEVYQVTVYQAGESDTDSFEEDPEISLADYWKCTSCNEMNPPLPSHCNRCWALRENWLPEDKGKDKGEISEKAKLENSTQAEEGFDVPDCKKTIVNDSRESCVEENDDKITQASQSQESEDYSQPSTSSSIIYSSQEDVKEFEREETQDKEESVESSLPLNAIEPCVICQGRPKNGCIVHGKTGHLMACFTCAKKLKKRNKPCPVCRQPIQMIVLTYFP
# Gli-Sufu antag: blocks Gli-Sufu signaling in a luciferase reporter; AID 588413; Sufu-KO-LIGHT fibroblasts, Gli luciferase reporter luminescence; inhibition, % at 5 µM; 340,000 tested, 0.74% active;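 active means inhibition above about 55%, limit read from the data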
# CSC inhib: cancer stem cell inhibition; cancer stem cell-like cells viability, luminescence; inhibition, % at 7.5 µM; 300,000 tested, 1.1% active; AID 2717; in the data active means inhibition above about 75%; inconclusive means no clear call, values can overlap the other calls; tested in HMLE shEcad cells
# Mdm2 MdmX conf: confirmation of human Mdm2/MdmX interaction inhibitors. inhibition, % at 8 µM. Mdm2-MdmX binding, luminescent assay. 10,000 tested, 55% active. shares compounds with Mdm2 MdmX PPI; in the data active means inhibition above about 40%
# Full FLuc ctr: full-length luciferase inhibition in Mdm2/MdmX counter-screen; inhibition, % at 8 µM; SaOS-2 full-length luciferase counterscreen, luminescence; 6,200 tested, 77% active; shares compounds with Mdm2 MdmX PPI;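 active means mean inhibition at 8 µM reaching about 37%, which flags the compound as non-specific, limit read from the data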;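 further: p53-null SaOS-2 cells with luciferase driven by a doxycycline-inducible promoter; compound on cells about two nights before reading with doxycycline added after day one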
# Hits are given with their value; . = inactive; ? = inconclusive; / = no result shown; + = active, no number.
SMILES,Shn3 3UTR inh,PAX8 reporter,Beta cell apopt,Mdm2 MdmX PPI,Gli-Sufu antag,CSC inhib,Mdm2 MdmX conf,Full FLuc ctr
COc1ccc(CNC(=O)C/C(C)=N/NC(=O)COc2ccc(C)cc2Br)cc1,.,.,.,56.8,.,.,.,/
CCCn1c(NC(=S)Nc2ccccc2)nc2ccccc21,.,.,.,52,.,.,.,/
CC(C)C[C@H]1CN=C(Nc2ccccc2)N1CCCC1CCCC1,.,.,.,.,.,.,/,/
Cc1cccc(NC(=S)N/N=C/c2ccc([N+](=O)[O-])s2)c1,.,/,102.5,67.1,.,125.5,.,/
CN(C)CC#Cc1ccc([C@H]2[C@@H](CO)N3C(=O)CN(C(=O)c4cccnc4)C[C@@H]23)cc1,/,.,/,/,/,/,/,/
Cc1c(C(=O)Nc2ccc(S(=O)(=O)N(C)C3CCN(C)CC3)cc2)oc2ccccc12,.,.,.,92,.,.,.,/
C[C@@H]1CN([C@@H](C)CO)C(=O)c2cc(N(C)C)ccc2O[C@@H](C)CCCCO[C@@H]1CN(C)C(=O)Nc1ccc(C(F)(F)F)cc1,/,.,/,/,/,/,/,/
COc1cccc2sc(N3CCN(c4nc5ccccc5s4)CC3)nc12,.,.,.,61.8,.,.,61.2,80.7
C[C@H](CO)N1C[C@H](C)[C@H](CN(C)S(=O)(=O)c2ccccc2)Oc2ccc(N(C)C)cc2CC1=O,/,.,/,/,/,/,/,/
O=C(CCCN1C(=O)/C(=C\c2cccs2)SC1=S)Nc1ccc(O)cc1,.,.,.,78,.,/,71,.
COc1ccc(C(=O)c2c(C(F)(F)F)oc3c2C(=O)c2ccccc2C3=O)cc1OC,89.0,/,/,85.7,.,101.5,71.5,.
O=C(N/N=C/c1ccc[nH]1)c1ccc(COc2cccc3cccnc23)cc1,90,79,100,97,.,100,83,52
OCc1ccnc2c(O)cccc12,.,/,.,.,.,.,/,/
COc1cc(/C=C2\N=C(c3ccccc3)NNC2=O)cc(OC)c1OC,/,.,/,61.0,.,/,53.6,63.5
COc1ccc(-c2nn(-c3ccccc3)cc2/C=N/Nc2ccc(S(N)(=O)=O)cc2[N+](=O)[O-])cc1OC,.,.,/,64.7,.,.,.,/
O=C(NC(Nc1ncc(S(=O)(=O)c2ccc([N+](=O)[O-])cc2)s1)(C(F)(F)F)C(F)(F)F)c1ccc(Cl)cc1,.,76,113,97,.,89,96,.
CC1=C(C)/C(=N\OS(=O)(=O)c2ccccc2)C=CC1=O,.,/,113.2,94.8,.,.,83.6,52.5
CS(=O)(=O)Nc1ccc2c(c1)[C@@H]1C[C@@H](CC(=O)NCc3ccc(Cl)cc3)O[C@@H](CO)[C@@H]1O2,/,.,/,/,/,/,/,/
O=C(c1cc(Cl)ccc1Cl)N1CCN(c2ccccn2)CC1,.,/,.,.,.,.,/,/
NCC12CC3CC(C1)CC(c1ccc(Cl)cc1)(C3)C2,.,.,.,96.4,.,.,.,/
COc1ccccc1NC(=O)c1nc(S(=O)(=O)Cc2ccccc2)ncc1Cl,99,130,77,97,.,.,70,51
Cc1ccc(NC2=C/C(=N\S(=O)(=O)c3cccs3)c3ccccc3C2=O)c(C)c1,98,/,114,84,65,.,100,52
Cc1c(N2C(=O)/C(=C\c3ccccc3O)SC2=S)c(=O)n(-c2ccccc2)n1C,.,.,.,.,.,.,/,/
O=c1cc(-c2c(F)c(F)c(F)c(F)c2F)oc2ccccc12,.,/,.,96,.,.,.,/
N#C/C(=N\Nc1ccc(Cl)cc1)C(=O)c1ccccc1,.,.,99,84,.,.,56,44
SMILES,Shn3 3UTR inh,PAX8 reporter,Beta cell apopt,Mdm2 MdmX PPI,Gli-Sufu antag,CSC inhib,Mdm2 MdmX conf,Full FLuc ctr
Cc1ccc(NC(=O)COc2coc(CN3CCc4ccccc43)cc2=O)cc1Cl,.,.,.,62,.,.,.,/
O=C(NCc1ccc(F)cc1)[C@H]1C[C@H]2C(=O)N3CCC[C@H]3C(=O)N2[C@H]1c1cccc(OCCO)c1,/,.,/,/,/,/,/,/
CC(=O)Nc1ccc(Nc2cc(N3CCOCC3)c3nonc3c2[N+](=O)[O-])cc1,.,.,.,.,.,.,/,/
Cc1cccc([C@@H]2[C@@H]3C(=O)N(Cc4ccccc4)C(=O)[C@@H]3[C@]3(Cc4ccccc4)C(=O)N(c4ccccc4)C(=O)N23)c1,.,.,.,.,.,.,/,/
O=C(N/N=C\c1c(O)ccc2ccccc12)c1cncc(Br)c1,87,65,88,83,85,98,76,.
O=C(C[C@@H]1CC[C@@H]2[C@H](COC[C@@H](O)CN2CC2CC2)O1)NCC1CC1,/,.,/,/,/,/,/,/
Oc1ccc(CCNc2ncnc3ccc(Cl)cc23)cc1,88,.,107,64,61,86,73,.
N/C(=N\OC(=O)c1ccc(Cl)cc1)c1ccccn1,.,/,.,.,.,/,/,/
O=C(CCn1ccc2cc(S(=O)(=O)N3CCCC3)ccc21)NCCc1ccccc1,.,.,.,.,.,.,/,/
COc1ccccc1NC(=O)N1C[C@@H]2[C@H](c3ccccc31)[C@H](CO)N2C(=O)C1CCCC1,/,.,/,/,/,/,/,/
Cc1sc2nc(C(C)C)nc(SCC(=O)N3c4ccccc4CC3C)c2c1C (stereo not given),.,.,.,56,.,.,.,/
COc1ccc(/C=C/C(=O)c2ccc([N+](=O)[O-])o2)cc1OC,/,111.6,112.0,95.6,.,78.2,92.8,56.5
Cc1cc(C(C#N)c2ccc(Cl)cc2)c(Cl)cc1NC(=O)c1cc(I)cc(I)c1O (stereo not given),.,.,.,53.6,.,95.9,.,/
COc1ccc(-c2nc(NC(=O)c3n[nH]c(=O)c4ccccc34)sc2C)cc1,.,.,.,69,.,.,.,/
C[C@H](CO)N1C[C@H](C)[C@H](CN(C)Cc2ccc3c(c2)OCO3)OCCCC[C@H](C)Oc2ccc(NC(=O)Cc3ccccc3)cc2C1=O,/,.,/,/,/,/,/,/
CN1C(=O)c2cc(NC(=O)C3CCCC3)ccc2OC[C@@H]2O[C@@H](CC(=O)O)CC[C@H]21,/,.,/,/,/,/,/,/
O=C(NCC1COc2ccccc2O1)c1ccc(F)c(S(=O)(=O)N2CCOCC2)c1 (stereo not given),.,.,/,.,.,/,/,/
Cn1c2ccccc2c(=O)c2cc(C#CC3(O)CCCCC3)ccc21,.,.,.,69,.,.,53,169
